Rows were chosen to be rich in hits. Some 2.5% of all compounds tested hit in one or more screens of this group.
Mito fusion act = qHTS Assay for Small Molecule Inhibitors of Mitochondrial Division or Activators of Mitochondrial Fusion; Potency, µM (titrated, usually from 46.1 µM), inactives show at the highest dose growth rescue (activation), hits mostly activators; S. cerevisiae fusion-defective mutant growth rescue, CellTiterGlo 48 h; actives 0.23% (n = 320,000); note: potency is the fitted concentration of half-maximal effect; % of control where 0% means no effect; nearly all actives have a fitted effect of over 45% in size
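S. cerevisiae fusion-defective temperature-sensitive mutants (e.g. fzo1-1, mgm1-5) grown 48 h at 37C in YPEG (ethanol/glycerol non-fermentable) medium with 23 nl compound per well; growth rescue read as CellTiterGlo luminescence.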
CCT chaperon mod = High-Throughput Screening for Modulators of Cytosolic Chaperonin Activity. purified chaperonin ATPase assay, HTRF ADP detection, 30 min. activity change, % (concentration not given with the values), hits read low. actives 0.3% (n = 360,000); in the data active = activity change below about -30%; note: % is set by controls: 0 for no effect and ±100 for the full control effect
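TRiC (40 or 20 nM final, by batch activity) in 30 mM Tris pH 7.4, 100 mM KCl, 5 mM MgCl2, 1 mM DTT was treated with compound at 76 uM single dose, then 10 uM ATP, 30 min at 37 °C. ADP was read by HTRF Transcreener.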
Apoferritin bind = qHTS Assay for Identification of Novel General Anesthetics. Ferritin light chain (Equus caballus), P02791. apoferritin/1-aminoanthracene competitive binding, fluorescence. Potency, µM (series often up to 77.5 µM), inactives show at the highest dose activity change, negative = displacement, hits mostly inhibitors. actives 0.074% (n = 350,000). AID 485281, 2010; note: potency is the fitted concentration of half-maximal effect; % is set by controls: 0 for no effect and ±100 for the full control effect; nearly all actives have a fitted effect of over 20% in size
Target sequence (P02791 2-175 limits assumed): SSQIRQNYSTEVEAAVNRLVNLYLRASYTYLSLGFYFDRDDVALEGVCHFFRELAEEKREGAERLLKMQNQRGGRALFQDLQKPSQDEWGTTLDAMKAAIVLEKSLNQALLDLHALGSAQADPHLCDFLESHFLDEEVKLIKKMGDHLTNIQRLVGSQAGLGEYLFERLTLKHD
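Concentration-response curves derived by four-parameter Hill fitting of normalized fluorescence, where compounds displaced 1-AMA from 10 uM horse apoferritin following a brief 10 min room-temperature incubation; propofol titration acted as positive control.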
TDP43 rescue = qHTS of TDP-43 Inhibitors; TDP-43 expressing yeast growth rescue, BacTiter-Glo, 24 h; Potency, µM (top dose mostly 46.1 µM), without a hit: top-dose growth rescue (activation), usual class: activators; actives 1.8% (n = 410,000); AID 652104, 2013; note: potency is the fitted concentration of half-maximal effect; % of control where 0% means no effect; nearly all actives have a fitted effect of over 50% in size
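Galactose-induced TDP-43 yeast, OD600=0.02, compound pinned; 24 hr, 30 deg C; BacTiter-Glo luminescence for growth. Inhibitors of TDP-43 toxicity read as activators.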
pAkt inh = HTS Assay for Inhibitors of Akt Phophorylation: Primary Screen | Neuro2A IGF-stimulated pAkt S473 HTRF, 20 min; active compounds read low | activity change, % for hits at 50 µM | actives 0.32% (n = 360,000) | AID 651550, 2012; in the data active = activity change below about -80%; inconclusive = mostly about -51% to -80%; note: % is set by controls: 0 for no effect and ±100 for the full control effect
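Neuro2A cells (4,500/well, DMEM with 0.5% FBS) were treated with compound at a single 50 µM final concentration, stimulated with 6 nM IGF for 20 min at 37 °C, and lysed. Phospho-Akt Ser473 was read by HTRF as 665/615 ratio ×10^4.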
aSyn rescue = qHTS of alpha-syn Inhibitors; Potency, µM (highest dose often 46.1 µM), for inactives: top-dose growth rescue (activation), most hits filed as activators; Yeast expressing alpha-synuclein, growth rescue, BacTiter-Glo, 24 h; actives 0.14% (n = 370,000); note: potency is the fitted concentration of half-maximal effect; % of control where 0% means no effect; nearly all actives have a fitted effect of over 65% in size
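Rescue of yeast growth: cells expressing toxic alpha-synuclein, induced in galactose at OD600 0.02, incubated with compound 24 h at 30 C. ATP luminescence quantified growth; inhibitors of toxicity appear as activators.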
Active calls of the source: *; i = inactive; ? = inconclusive; · = not tested or not shown. Unless noted, calls come from the whole dose curve; as a rule, active = well fitted curve in the direction sought with a large enough effect; inconclusive = small, poorly fitted or top-dose-only effect, or another doubt; inactive = no such curve, though single readings can be large; an effect the other way counts as inactive or inconclusive.

SMILES | Mito fusion act | CCT chaperon mod | Apoferritin bind | TDP43 rescue | pAkt inh | aSyn rescue
COc1ccc(-c2nc3sc(CCNS(=O)(=O)c4c(C)cc(C)cc4C)c(C)n3n2)cc1 | · | · | 6% | 35µM* | · | ·
C(=N\n1cnnc1)/c1ccc(OCc2cccc3ccccc23)cc1 | 9% | 0 | ? | 13µM* | -134%* | 16%
Nc1ccc2c(c1Br)Cc1ccccc1-2 | · | -41* | · | 35µM* | i | -11%
CS(=O)c1ccccc1-c1nc(-c2cccc(Cl)c2)no1 (stereo not drawn) | -6% | 1 | -18% | 13µM* | i | 7%
NC(N)=NCCC[C@H](N)C(=O)NCC(=O)N[C@@H](CC(=O)O)C(=O)O | · | · | 3% | · | · | ·
O=C(Cn1sc2ccccc2c1=O)NC12CC3CC(CC(C3)C1)C2 | -35% | 1 | 16µM* | -93% | i | -72%
CC(C)Cc1nc(N2CCN(C(=O)c3ccccc3)CC2)c(C#N)c2c1CCC2 | 6% | -2 | -21% | 25µM* | i | 3%
CSc1nc(N2CCN(c3ccccc3Cl)CC2)c2ccccc2n1 | 11% | -3 | -9% | 13µM* | i | -9%
Cc1cccc(OCCn2c(NC(=O)c3ccco3)nc3ccccc32)c1 | 8% | 0 | -2% | 16µM* | i | 5%
Cn1nc(C(=O)NCc2ccc(Cl)cc2)c2c1-c1ccccc1SC2 | · | · | -4% | 8% | · | ·
CCOC(=O)c1c(C)oc2nc(C)nc(N3CCN(c4cccc(C(F)(F)F)c4)CC3)c12 | · | · | 43% | 5% | · | ·
CC(=O)NCCCC[C@H](NC(=O)OC(C)(C)C)C(=O)Nc1ccc2c(C(F)(F)F)cc(=O)oc2c1 | · | · | -1% | · | · | ·
Cc1cc(C)cc(OCC(=O)NNC(=O)c2ccccn2)c1 | 1% | 2 | · | 20µM* | i | ?
Cc1c(C(=O)N2CCN(c3ccccc3)CC2)oc2c(Cl)cccc12 | ? | 1 | · | ? | i | 2%
Cc1ccccc1CN1CCc2c(OCC(=O)N3CCCc4ccccc43)cccc2C1=O | ? | -3 | 26% | 13µM* | i | 11%
COc1ccc(Nc2nc(-c3sc(C)nc3C)cs2)cc1 | -1% | -1 | -16% | 20µM* | i | -16%
c1csc(CNc2ncnc3sccc23)c1 | · | 1 | · | 14µM* | i | -2%
COc1cccc(C(=O)Nc2cc(NC(=O)c3ccco3)ccc2OC)c1 | 12% | 1 | -8% | ? | i | 1%
O=c1[nH][nH]c2c1[C@H](c1ccccc1)O[C@H](C1CCCCC1)C2 | · | 1 | · | 35µM* | i | 5%
CCn1c2ccccc2c2cc(/C=N/NC(=O)c3ccccc3)ccc21 | 3% | 0 | 251% | 11µM* | i | 5%
COc1ccccc1N(CC(O)COc1c(C)cc(C)cc1C)S(=O)(=O)c1ccccc1 (stereo not drawn) | 27% | -1 | 41% | 18µM* | i | 24%
COc1ccc(CN2C(=O)C(CC(=O)NC3CCCC3)CC(C(=O)N(C)C)=C2C)cc1 (stereo not drawn) | · | 1 | · | 0% | i | -1%
CCN1N=C(c2ccccc2)Cn2c1nc1ccccc12 | 3% | -1 | 90% | 11% | -107%* | 0%
COc1ccccc1/C=C1\SC(=O)N(CC(=O)NCCCn2ccnc2)C1=O | 0% | -1 | -18% | -8% | i | -3%
N/C(=N\OC(=O)c1ccc(Br)o1)c1ccccn1 | -12% | -2 | -6% | 14µM* | i | 0%
SMILES | Mito fusion act | CCT chaperon mod | Apoferritin bind | TDP43 rescue | pAkt inh | aSyn rescue
Fc1ccccc1N1CCN(c2c3c(nc4nncn24)CCC3)CC1 | · | · | -9% | ? | · | ·
COc1ccc(-c2nc3scc(CCNS(=O)(=O)c4c(C)cc(C)cc4C)n3n2)cc1OC | · | · | ? | 22µM* | · | ·
O=C(Nc1nnc(C2CC2)o1)c1ccc(S(=O)(=O)N2CCCc3ccccc32)cc1 | -2% | -2 | -13% | 18µM* | i | ?
CC(C)c1ccc(NC(=O)C2CC2c2ccccc2)cc1 (stereo not drawn) | -4% | -1 | 35µM* | 15% | i | -17%
CCn1c(C(=O)NC2CCC(C)CC2)cc2sccc21 (stereo not drawn) | -1% | -80* | -8% | -14% | · | -36%
COc1ccccc1C#CC1=CC(=O)C[C@H](c2ccc(F)cc2)C1 | · | 0 | · | 2% | i | 3%
CCOC(=O)c1cccc2c1-c1ccccc1/C2=N/O | 15% | 2 | ? | 14µM* | i | -13%
COc1ccc(N2C(=O)c3ccccc3NC2c2ccc(OC)c(COc3ccccn3)c2)cc1 (stereo not drawn) | -2% | -2 | 1% | ? | i | 10%
CCOc1ccccc1N1CC(C(=O)Nc2nccs2)CC1=O (stereo not drawn) | 5% | -2 | -6% | -2% | -124%* | ?
O=C1c2ccccc2C(=O)N1CCc1ccccc1 | · | 2 | · | 11µM* | i | 24%
CCN(C(=O)CSc1ccc2ccccc2n1)C1CCCCC1 | · | -3 | · | 22µM* | i | -13%
Cc1ccc(N(C)C(=O)N2CCN(S(=O)(=O)c3ccc(C)c(C)c3)CC2)cc1 | 15% | -1 | -23% | -21% | i | -11%
O=C(c1ccccc1)N1CCN(C(=O)N2CCOCC2)CC1 | -1% | 0 | -4% | 17% | i | -8%
Cn1nc(C(=O)N2CCN(c3ccc(F)cc3)CC2)c2c1-c1ccccc1SC2 | · | · | 43% | -12% | · | ·
CCCn1c(C)nc2c(N3CCOCC3)nc(C)nc21 | · | · | 3% | · | · | ·
O=C(COc1ccccc1C(=O)Nc1ccccc1)Nc1ccc(-c2ccccc2)cc1 | · | · | · | · | · | 2%
CCOC(=O)c1c(C)sc2c1N(C(=O)CCl)c1cc(Cl)ccc1S2 | -14% | 2 | -19% | 20µM* | i | 2%
C/C(=N\NC(=S)NCc1ccccc1)c1ccc(Br)cc1 | ? | 1 | 15% | ? | i | 21%
NN=C1c2cc(S(=O)(=O)NCCO)ccc2-c2ccc(S(=O)(=O)NCCO)cc21 | · | · | · | · | · | 0%
CCCn1c(N2CCN(C(=O)Nc3ccccc3)CC2)nc2ccccc21 | 6% | 2 | -18% | 17% | i | 3%
CC(C)(C)NC(=O)C(c1ccccc1)n1c(=O)c(-c2cc3ccccc3[nH]2)nc2ccccc21 (stereo not drawn) | · | · | · | ? | i | ?
CCc1ccc2occ(CC(=O)Nc3ccccc3C(F)(F)F)c2c1 | · | · | -4% | -17% | · | ·
